The record followed here is PubChem BioAssay (Tox21).

Results filed as inconclusive are left out. Some structures have more than one record in an assay (separate samples or runs), and their calls can disagree. Active and inactive are the calls of the source. Calls come from the whole dose curve; as a rule, active = well fitted curve in the direction sought with a large enough effect in the repeat runs; inconclusive = weak or mixed curves; inactive = no such curve, though single readings can be large; an effect the other way counts as inactive or inconclusive.

Assay [1] is described as follows: Caspase-3/7 induction in HepG2 cells by small molecules, qHTS assay (AID 1346978). Note: nearly all actives have a fitted effect of over 15% in size. Note: potency is the fitted concentration of half-maximal effect. The procedure, abridged: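 Wild-type HepG2 cells (2,000/well) were settled 5 h at 37 C, 5% CO2, then exposed to compounds in DMSO for 17 h. Caspase-3/7 activity was read by luminescence 30 min after adding Caspase-Glo 3/7 reagent at room temperature.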
Background: In qHTS, concentration-response curves come from the screen itself.

Assay [2] can be described thus: Caspase-3/7 induction in CHO-K1 cells by small molecules, qHTS cell viability counter screen (AID 1346979). Note: nearly all actives have a fitted effect of over 35% in size. Note: potency is the fitted concentration of half-maximal effect. An outline of the steps:
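Cytotoxicity counter screen: CellTiter-Fluor added to compound-treated wild-type CHO-K1 cells at 16 h (37C, 5% CO2), fluorescence measured 1 h later; same wells as caspase-3/7 measurement.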

A short description of assay [3]: Caspase-3/7 induction in CHO-K1 cells by small molecules, qHTS assay (AID 1346980). Note: % is set by controls: 0 for no effect and ±100 for the full control effect; nearly all actives have a fitted effect of over 15% in size. An outline of the steps: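 Wild-type cells were seeded at 1,500 per well and settled 5 hr at 37 C, 5% CO2, then exposed to DMSO-dissolved compounds for 17 hr. Caspase-Glo 3/7 reagent was added, and luminescence was read after 30min at room temperature.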
In assay [4] the target is Nuclear receptor subfamily 1 group I member 2 (Homo sapiens) (UniProt O75469). As to the kind of experiment: Human pregnane X receptor (PXR) small molecule agonists, qHTS assay (AID 1346982). Note: nearly all actives have a fitted effect of over 35% in size. Note: potency is the fitted concentration of half-maximal effect. The procedure, abridged:
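Stable HepG2 line reporting PXR-mediated CYP3A4 expression via luciferase. Treatment: 24 hr with compounds in DMSO at 37 C. Detection: ONE-Glo luminescence.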

Assay [5] addresses Cytochrome P450 2D6 (Homo sapiens) (UniProt P10635). As to the kind of experiment: Cytochrome P450 Family 2 Subfamily D Member 6 (CYP2D6) small molecule antagonists: luciferase reporter qHTS assay (AID 1671196). Note: nearly all actives have a fitted effect of over 50% in size. Note: potency is the fitted concentration of half-maximal effect. An outline of the steps: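 Chemicals tested for interference with CYP2D6 activity; proluciferin substrate, NADPH regeneration, 1 h at room temperature, luminescent detection.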
A general note: Reporter assays use an easily measured gene product as a stand-in for the process of interest.

Assay [6] has as its target Cytochrome P450 2C19 (Homo sapiens) (UniProt P33261). In words: Cytochrome P450 Family 2 Subfamily C Member 19 (CYP2C19) small molecule antagonists: luciferase reporter qHTS assay (AID 1671197). Note: nearly all actives have a fitted effect of over 65% in size. Note: potency is the fitted concentration of half-maximal effect. An outline of the steps:
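Luminescent readout of CYP2C19 activity: luciferin product detected 20 min after adding detection reagent. Before that, compound and enzyme-substrate mix preincubated 10 min at room temperature; NADPH-regenerating system started a 1 h, 37C reaction. Ketoconazole as positive control.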

For assay [7], the target named is Cytochrome P450 2C9 (Homo sapiens) (UniProt P11712). In words: Cytochrome P450 Family 2 Subfamily C Member 9 (CYP2C9) small molecule antagonists: luciferase reporter qHTS assay (AID 1671198). Note: nearly all actives have a fitted effect of over 50% in size. Note: potency is the fitted concentration of half-maximal effect. An outline of the steps: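 CYP2C9 activity was measured with a P450-Glo proluciferin substrate. Enzyme–substrate mix was held with compound for 10 min at room temperature, then NADPH regeneration solution was added for 1 h at 37C. Luciferin product was read as luminescence.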
Chain of Cytochrome P450 2C9 (Homo sapiens) (P11712 whole entry, looked up): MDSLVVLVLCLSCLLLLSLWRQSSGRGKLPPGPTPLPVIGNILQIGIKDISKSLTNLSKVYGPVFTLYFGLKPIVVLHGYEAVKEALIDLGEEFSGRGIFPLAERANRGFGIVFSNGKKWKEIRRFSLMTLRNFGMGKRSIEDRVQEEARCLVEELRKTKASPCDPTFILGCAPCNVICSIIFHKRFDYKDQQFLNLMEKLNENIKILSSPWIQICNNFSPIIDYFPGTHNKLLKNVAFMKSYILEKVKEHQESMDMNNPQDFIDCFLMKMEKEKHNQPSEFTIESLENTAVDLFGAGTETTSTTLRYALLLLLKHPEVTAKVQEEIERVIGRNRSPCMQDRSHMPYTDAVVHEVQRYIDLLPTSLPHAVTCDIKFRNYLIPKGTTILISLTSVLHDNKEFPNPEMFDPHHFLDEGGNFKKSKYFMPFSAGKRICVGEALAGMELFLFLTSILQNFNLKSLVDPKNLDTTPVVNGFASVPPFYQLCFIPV

For assay [8], the target named is Cytochrome P450 1A2 (Homo sapiens) (UniProt P05177). As to the kind of experiment: Cytochrome P450 Family 1 Subfamily A Member 2 (CYP1A2) small molecule antagonists: luciferase reporter qHTS assay (AID 1671199). Note: nearly all actives have a fitted effect of over 50% in size. Note: potency is the fitted concentration of half-maximal effect. The procedure, abridged:
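Read-out is luminescence from luciferin detection reagent (20 min) proportional to CYP1A2 activity; compounds in DMSO preincubated 10 min with enzyme and proluciferin substrate, then NADPH regeneration solution, 1 h, room temperature.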

The target in assay [9] is Voltage-gated inwardly rectifying potassium channel KCNH2 (Homo sapiens) (UniProt Q12809). As to the kind of experiment: Human Ether-a-go-go-Related Gene (hERG) channel small molecule antagonists: fluorescence cell-based qHTS assay (AID 1671200). Note: nearly all actives have a fitted effect of over 50% in size. Note: potency is the fitted concentration of half-maximal effect. The procedure, abridged: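 Thallium flux as potassium surrogate: FluxOR II dye loaded 1 h at room temperature into hERG-expressing U2OS cells, then stimulus buffer added after 10 min. Kinetic 480 nm excitation/540 nm emission read, 2 min.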
Chain of Voltage-gated inwardly rectifying potassium channel KCNH2 (Homo sapiens) (Q12809 whole entry, looked up): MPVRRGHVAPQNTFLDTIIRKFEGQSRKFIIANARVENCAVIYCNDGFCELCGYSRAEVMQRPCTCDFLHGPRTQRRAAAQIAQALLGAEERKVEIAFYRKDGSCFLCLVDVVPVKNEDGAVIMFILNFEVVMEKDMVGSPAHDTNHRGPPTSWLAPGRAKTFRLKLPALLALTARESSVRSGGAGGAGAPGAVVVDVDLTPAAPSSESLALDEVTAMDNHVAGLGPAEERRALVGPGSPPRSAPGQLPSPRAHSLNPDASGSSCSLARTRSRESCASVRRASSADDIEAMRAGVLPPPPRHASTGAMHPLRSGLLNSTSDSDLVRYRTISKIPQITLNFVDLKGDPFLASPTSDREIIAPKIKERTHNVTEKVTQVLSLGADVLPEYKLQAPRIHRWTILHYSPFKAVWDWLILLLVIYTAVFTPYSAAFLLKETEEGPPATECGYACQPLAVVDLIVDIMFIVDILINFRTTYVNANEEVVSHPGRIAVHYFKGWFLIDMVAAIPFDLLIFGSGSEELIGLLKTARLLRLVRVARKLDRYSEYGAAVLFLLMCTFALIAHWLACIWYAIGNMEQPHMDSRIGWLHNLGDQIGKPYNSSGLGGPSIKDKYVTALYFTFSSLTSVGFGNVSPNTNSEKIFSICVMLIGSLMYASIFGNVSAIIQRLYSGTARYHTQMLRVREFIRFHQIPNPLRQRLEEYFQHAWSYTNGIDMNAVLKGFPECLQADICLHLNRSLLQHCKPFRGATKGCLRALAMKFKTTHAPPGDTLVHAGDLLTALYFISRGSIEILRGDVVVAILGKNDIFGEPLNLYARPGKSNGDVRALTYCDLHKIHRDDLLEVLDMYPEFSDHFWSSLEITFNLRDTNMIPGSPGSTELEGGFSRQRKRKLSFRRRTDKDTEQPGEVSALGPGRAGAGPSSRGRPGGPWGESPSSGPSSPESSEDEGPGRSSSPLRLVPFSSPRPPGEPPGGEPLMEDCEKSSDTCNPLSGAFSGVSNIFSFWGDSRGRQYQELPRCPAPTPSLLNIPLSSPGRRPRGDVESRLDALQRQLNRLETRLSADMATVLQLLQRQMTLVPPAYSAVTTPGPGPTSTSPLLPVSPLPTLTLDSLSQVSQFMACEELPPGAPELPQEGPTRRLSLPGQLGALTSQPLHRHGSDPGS
(The hERG channel carries a current that helps repolarise heart muscle cells.)

The target of assay [10] is Cytochrome P450 3A4 (Homo sapiens) (UniProt P08684). As to the kind of experiment: Cytochrome P450 Family 3 Subfamily A Member 4 (CYP3A4) small molecule antagonists: luciferase reporter qHTS assay (AID 1671201). Note: nearly all actives have a fitted effect of over 50% in size. Note: potency is the fitted concentration of half-maximal effect. An outline of the steps: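 Recombinant human CYP3A4 converts a proluciferin substrate to luciferin over 1 h at room temperature after NADPH regeneration solution is added (compound preincubated 10 min); detection reagent stops reaction, luminescence read 20 min later as relative units.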
Chain of Cytochrome P450 3A4 (Homo sapiens) (P08684 whole entry, looked up): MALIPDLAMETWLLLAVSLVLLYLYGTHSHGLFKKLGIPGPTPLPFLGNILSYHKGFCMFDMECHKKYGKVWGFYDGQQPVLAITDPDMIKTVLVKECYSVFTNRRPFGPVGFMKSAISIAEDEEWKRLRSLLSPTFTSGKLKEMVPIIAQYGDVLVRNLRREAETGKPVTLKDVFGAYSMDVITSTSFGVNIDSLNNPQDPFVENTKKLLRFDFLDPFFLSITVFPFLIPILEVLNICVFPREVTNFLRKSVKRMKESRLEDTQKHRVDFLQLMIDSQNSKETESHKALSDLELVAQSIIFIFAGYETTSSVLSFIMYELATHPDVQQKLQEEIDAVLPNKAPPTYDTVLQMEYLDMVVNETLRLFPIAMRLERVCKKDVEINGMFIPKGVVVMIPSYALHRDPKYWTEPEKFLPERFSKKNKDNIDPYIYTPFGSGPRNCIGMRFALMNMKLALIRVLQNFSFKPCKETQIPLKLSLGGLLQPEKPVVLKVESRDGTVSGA

Assay [11] can be described thus: Caspase-3/7 induction in HepG2 cells by small molecules, qHTS cell viability counter screen (AID 1346981). Note: potency is the fitted concentration of half-maximal effect; nearly all actives have a fitted effect of over 30% in size. The procedure, abridged: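 Treatment of HepG2 cells with DMSO-delivered compounds ran 16 hr at 37 C following a 5-hr pre-incubation of 2,000 cells/well. CellTiter-Fluor fluorescence, read after 1 hr, served as the viability measure in a qHTS format.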

Chain of Cytochrome P450 1A2 (Homo sapiens) (P05177 whole entry, looked up): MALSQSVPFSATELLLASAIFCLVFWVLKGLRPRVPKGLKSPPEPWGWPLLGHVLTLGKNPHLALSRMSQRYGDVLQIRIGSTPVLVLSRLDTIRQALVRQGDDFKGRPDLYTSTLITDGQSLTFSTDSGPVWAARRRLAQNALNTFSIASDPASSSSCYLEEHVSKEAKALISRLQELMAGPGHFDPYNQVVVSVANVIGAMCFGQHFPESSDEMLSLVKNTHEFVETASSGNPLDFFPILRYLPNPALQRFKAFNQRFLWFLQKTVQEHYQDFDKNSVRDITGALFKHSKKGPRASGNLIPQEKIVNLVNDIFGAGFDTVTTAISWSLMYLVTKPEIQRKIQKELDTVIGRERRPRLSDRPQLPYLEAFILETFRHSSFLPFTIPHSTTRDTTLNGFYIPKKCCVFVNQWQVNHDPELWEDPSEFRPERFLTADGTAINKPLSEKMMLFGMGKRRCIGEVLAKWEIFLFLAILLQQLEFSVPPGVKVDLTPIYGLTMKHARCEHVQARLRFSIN
Chain of Cytochrome P450 2D6 (Homo sapiens) (P10635 whole entry, looked up): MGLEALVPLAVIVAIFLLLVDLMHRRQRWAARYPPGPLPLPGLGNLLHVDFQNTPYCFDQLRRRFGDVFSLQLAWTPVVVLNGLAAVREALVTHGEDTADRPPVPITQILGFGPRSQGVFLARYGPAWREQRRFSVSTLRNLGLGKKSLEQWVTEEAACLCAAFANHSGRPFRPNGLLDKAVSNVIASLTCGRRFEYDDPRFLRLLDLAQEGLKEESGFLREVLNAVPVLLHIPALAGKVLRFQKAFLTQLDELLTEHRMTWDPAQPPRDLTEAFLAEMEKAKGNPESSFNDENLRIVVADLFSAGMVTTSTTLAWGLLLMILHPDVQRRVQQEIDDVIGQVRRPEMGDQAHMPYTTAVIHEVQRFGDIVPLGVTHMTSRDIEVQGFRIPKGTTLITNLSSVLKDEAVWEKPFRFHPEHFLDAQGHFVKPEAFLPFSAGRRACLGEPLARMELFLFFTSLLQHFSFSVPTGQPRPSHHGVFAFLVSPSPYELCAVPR
Chain of Cytochrome P450 2C19 (Homo sapiens) (P33261 whole entry, looked up): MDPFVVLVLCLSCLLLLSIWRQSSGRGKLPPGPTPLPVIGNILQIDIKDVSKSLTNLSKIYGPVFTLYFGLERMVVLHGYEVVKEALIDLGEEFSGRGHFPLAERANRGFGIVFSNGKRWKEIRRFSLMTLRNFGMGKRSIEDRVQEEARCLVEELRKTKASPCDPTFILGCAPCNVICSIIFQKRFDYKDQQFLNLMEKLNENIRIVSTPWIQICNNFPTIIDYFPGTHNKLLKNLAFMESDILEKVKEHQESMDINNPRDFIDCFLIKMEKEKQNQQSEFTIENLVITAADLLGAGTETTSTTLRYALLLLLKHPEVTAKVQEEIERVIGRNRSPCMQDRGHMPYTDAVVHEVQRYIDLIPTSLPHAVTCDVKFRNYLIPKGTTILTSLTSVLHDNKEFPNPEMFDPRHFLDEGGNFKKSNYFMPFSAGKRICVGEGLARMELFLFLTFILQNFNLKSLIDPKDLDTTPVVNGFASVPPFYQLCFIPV
Chain of Nuclear receptor subfamily 1 group I member 2 (Homo sapiens) (O75469 whole entry, looked up): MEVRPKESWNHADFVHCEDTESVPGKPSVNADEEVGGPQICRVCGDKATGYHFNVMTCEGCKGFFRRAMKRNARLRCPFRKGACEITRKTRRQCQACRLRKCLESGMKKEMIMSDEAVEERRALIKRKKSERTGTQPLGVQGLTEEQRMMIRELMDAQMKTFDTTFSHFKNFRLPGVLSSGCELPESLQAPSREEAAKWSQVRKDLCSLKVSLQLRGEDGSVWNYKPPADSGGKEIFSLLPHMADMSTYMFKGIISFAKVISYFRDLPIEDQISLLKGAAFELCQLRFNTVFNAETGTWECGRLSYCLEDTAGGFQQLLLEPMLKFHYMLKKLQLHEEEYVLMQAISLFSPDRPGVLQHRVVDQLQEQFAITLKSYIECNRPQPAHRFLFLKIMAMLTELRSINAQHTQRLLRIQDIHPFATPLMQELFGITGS

Turning to `O=c1cccccc1O`, the Potency result in assay [1], in assay [3], in [5], in assay [6], in [7] and in assay [8] was “inactive” in each case. For the same compound, the Potency entry in assay [9] and in [10] was “inactive” each time. Further, the values for the Potency in assay [2] and in [4] were 7.84 µM (active) and 69.9 µM (active), respectively.

As to `O=C(O)c1cc(O)c2c(c1)C(=O)c1cccc(O)c1C2=O`, the Potency result in [1], in [3], in assay [4], in assay [5], in assay [6] and in [9] was “inactive” in each case. Further, the Potency entry in [10] was “inactive”. For the same compound, the Potency was 35.4 µM (active) in [2] and 36.7 µM (active) in [8].

In the case of `CC(C)n1nc(-c2cc3cc(O)ccc3[nH]2)c2c(N)ncnc21`, the Potency is 29.8 µM (active) in assay [1]; 1.06 µM (active) in assay [2]; 3.76 µM (active) in [4]; 30.9 µM (active) in assay [5]; 0.49 µM (active) in assay [6]; 2.45 µM (active) in assay [7]. For the same compound, the Potency in assay [8] is 3.63 µM (active). In addition, the Potency entry in [9] was “inactive”.

In the case of `CCCCCCCC/C=C/CCCCCCCC1=NCCN1CCO`, the Potency in [1] was 43.3 µM (active); in assay [2], 54.5 µM (active); in [11], 54.5 µM (active); in assay [5], 5.03 µM (active); in assay [7], 25.2 µM (active); in [10], 31.7 µM (active).

As to `CCOC(=O)c1nc(C(Cl)(Cl)Cl)n(-c2ccc(Cl)cc2Cl)n1`, the Potency entry in assay [1], in assay [3], in [8] and in assay [10] was “inactive” in each case. Further, the Potency in assay [2] is 54.5 µM (active); in [4], 19.3 µM (active); in assay [5], 14.2 µM (active); in [7], 3.17 µM (active).

As for `Cc1cc2c(cc1C(F)(F)F)N(C(=O)Nc1ccc(Oc3cccnc3C)nc1)CC2`, the Potency entry in assay [1], in assay [3] and in assay [9] was “inactive” throughout. Also, the Potency was 24.7 µM (active) in assay [2]; 13.9 µM (active) in assay [4]; 22.8 µM (active) in assay [5]; 11.4 µM (active) in assay [7]; 72.1 µM (active) in [8]; 20.3 µM (active) in assay [10].

Regarding `CCCCCCCCCCCCCCCCCC[N+](C)(C)C`, the Potency entry in assay [1], in assay [3] and in [4] was “inactive” each time. For the same compound, the Potency was 27.4 µM (active) in [2]; 0.635 µM (active) in assay [5]; 89.6 µM (active) in [6]; 63.5 µM (active) in [7]; 71.2 µM (active) in [10].

On to `CCc1oc2ccccc2c1C(=O)c1cc(Br)c(O)c(Br)c1`, for which the Potency result in assay [1], in assay [2], in assay [3], in assay [5], in [6] and in [8] was “inactive” in each case. Also, the Potency result in [10] was “inactive”. In addition, the Potency in [9] was 10.7 µM (active).

In the case of `NC(=NCCCCCCN=C(N)/N=C(\N)Nc1ccc(Cl)cc1)/N=C(\N)Nc1ccc(Cl)cc1`, the Potency result in [1], in assay [3] and in assay [9] was “inactive” each time. Further, the Potency is 24.2 µM (active) [middle of 5 runs] in assay [2]; 2.41 µM (active) and inactive in [4]; 22.3 µM (active) [middle of 5 runs] in assay [6]; 25.1 µM (active) [middle of 5 runs] in assay [7].

On to `Oc1cccc(-c2c3nc(c(-c4cccc(O)c4)c4ccc([nH]4)c(-c4cccc(O)c4)c4nc(c(-c5cccc(O)c5)c5ccc2[nH]5)CC4)C=C3)c1`, for which the Potency entry in assay [1], in assay [3], in assay [4], in assay [8] and in assay [9] was “inactive” throughout. Besides, the figures for the Potency in [2], in assay [6] and in [7] were 13.3 µM (active), 38.9 µM (active) and 13.8 µM (active), respectively.

As to `CC/C(=C(\c1ccc(O)cc1)c1ccc(OCCN(C)C)cc1)c1ccccc1`, the Potency in [1] is 34.4 µM (active); in assay [2], 34.4 µM (active); in [11], 43.4 µM (active); in assay [4], 6.87 µM (active); in assay [5] it was 40 µM (active); in assay [6] it was 44.9 µM (active). For the same compound, the Potency was 71.2 µM (active) in [7] and 12.7 µM (active) in assay [10]. The Potency result in assay [8] is “inactive”.

For the compound `Cc1cc(O)c(C(C)(C)C)cc1C(C)(C)C`, the Potency is 61.1 µM (active) in [1]; 61.1 µM (active) in assay [2]; 17.8 µM (active) in [6]; 28.3 µM (active) in [7]; 35.6 µM (active) in assay [8]; 31.7 µM (active) in assay [10].
